These results are taken from PubChem BioAssay.

For part of these data: Measured potencies and affinities stand elsewhere. Calls of active or inactive are those of the source.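 How the source made its calls, unless noted: active means earlier screen potentiator hit that boosts the TRPC4 ion channel at some dose, with a dose response; inactive means no potentiation, no dose response, or not a prior hit.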

Assay [1] relates to TRPC4 beta (transient receptor potential cation channel C4), mouse. Put plainly: activators of mouse TRPC4 channel, confirmation, cell-based, Fluo4 calcium, HEK293 TRPC4beta/mu-opioid, duplicates, 10 µM (AID 2426;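 active means fluorescence ratio normalized to control raised more than 50% in primary screen plus both repeat runs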). The note with it: Fluo4 calcium fluorescence, at 10 µM; stronger effect = higher value.
Assay [2] concerns transient receptor potential cation channel C4 beta (TRPC4), mouse. Put plainly: activators of mouse TRPC4 channel, confirmation, cell-based, second round, Fluo4, HEK293 TRPC4beta/mu-opioid, 1 µM (AID 2461;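 active means primary screen active and over 50% activation in each of two duplicate runs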). As to conditions: Fluo4 calcium fluorescence, at 1 µM; stronger effect = higher value.
For assay [3], the system named is TRPC4 (transient receptor potential cation channel C4 beta), mouse. The assay can be described thus: positive allosteric modulators of mouse TRPC4, confirmation, cell-based, second round, Fluo-4, HEK293 TRPC4beta/mu-opioid, 1 µM (AID 2554;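 active means primary screen hit whose fluorescence ratio, in both repeats, exceeds the weak agonist control mean by 3 SD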). As to conditions: DAMGO EC20, Fluo-4 calcium flux, at 1 µM; stronger effect = higher value.
Assay [4] deals with TRPC4 beta (transient receptor potential cation channel C4), mouse. The assay can be described thus: positive allosteric modulators of mouse TRPC4, confirmation, cell-based, Fluo-4, HEK293 TRPC4beta/mu-opioid (AID 2555;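 active means primary screen hit whose calcium fluorescence ratio, in both repeats, exceeds the weak agonist control mean by 3 SD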). The note with it: DAMGO EC20, Fluo-4 calcium flux, at 10 µM; stronger effect = higher value.
In assay [5] the target is Short transient receptor potential channel 4 (Mus musculus) (UniProt Q9QUQ5). The assay can be described thus: inhibitors of mouse TRPC4 channel, confirmation, cell-based, Fluo4, HEK293 TRPC4beta/mu-opioid (AID 2636;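 active means calcium signal cut by more than 3 SD below the full-agonist control yet still positive, in both repeats and the earlier primary screen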). The note with it: DAMGO, Fluo4 calcium flux, at 10 µM; stronger effect = higher value.
Assay [6] shares this target. The assay can be described thus: inhibitors of mouse TRPC4 channel, confirmation, cell-based, second round, Fluo4, HEK293 TRPC4beta/mu-opioid, 1 µM (AID 2637;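 active means calcium signal ratio cut to more than 3 SD under the fully stimulated control mean yet still positive, in both repeats and the primary screen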;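 on inhibition: percent of integrated ratio relative to wells lacking test compound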). The note with it: Fluo4 calcium flux, DAMGO, at 1 µM; stronger effect = higher value.
The target is the same in assay [7]. The assay can be described thus: mouse TRPC4 channel activators, dose response, cell-based, HEK293 TRPC4/mu-opioid, Fluo-4 calcium (AID 434937;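 active means primary screen activator hit with a dose response curve and TRPC4 channel activation at any tested dose; inactive means no activation, no dose response, or not a primary hit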).
The target is the same in assay [8]. The assay can be described thus: TRPC4 positive allosteric modulators, dose response, cell-based, HEK293 TRPC4/mu-opioid, Fluo-4 calcium, EC20 DAMGO (AID 434941).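 Further: calcium entry triggered by an EC20 dose of DAMGO at the co-expressed mu-opioid receptor.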
The target in assay [9] is Short transient receptor potential channel 6 (Mus musculus) (UniProt Q61143). Put plainly: inhibition of mouse TRPC6 channel, confirmation, selectivity assay for TRPC4 inhibitor project, cell-based, HEK293, membrane potential dye, duplicate (AID 434948;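 active means active in primary screen and both duplicates, each dropping signal beyond three positive-control SD with fluorescence still positive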). As to conditions: HEK293 TRPC6, membrane potential dye fluorescence, at 10 µM, stimulated with maximal-effect acetylcholine; stronger effect = higher value.

Assay [10] shares this target. Put plainly: activation of mouse TRPC6 channel, confirmation, selectivity assay for TRPC4 activator project, cell-based, HEK293, membrane potential dye, duplicate (AID 434950;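 active means membrane potential signal rise above negative control mean plus 3 SD in both duplicates, also active in the earlier TRPC4 screen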). The note with it: HEK293 TRPC6, membrane potential fluorescence, at 10 µM; stronger effect = higher value.
For assay [11] the target is unchanged. The assay can be described thus: TRPC6 potentiation by TRPC4 potentiator hits, confirmation, selectivity assay for TRPC4 potentiator project, HEK293 cells, membrane potential dye, duplicate (AID 434952;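 active means compound raising the membrane signal above positive-control mean plus 3 SD in both repeats, and a primary screen hit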). The note with it: HEK293 TRPC6, membrane potential dye fluorescence, at 10 µM, maximal acetylcholine added after compound; stronger effect = higher value.
In assay [12] the target is Short transient receptor potential channel 4 (Mus musculus) (UniProt Q9QUQ5). Put plainly: calcium flux activators in TRPC4/5HT1a cells, counter-screen for TRPC4 activator project, cell-based, second counter screen, HEK293 TRPC4/5HT1a, Fluo-4 (AID 434977;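 active means calcium signal rise above buffer-control mean plus 5 SD in both duplicates, and also a hit in the primary screen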). As to conditions: Fluo-4 calcium flux, at 10 µM; stronger effect = higher value.
Assay [13] can be described thus: calcium flux inhibitors in TRPC4/5HT1a cells, confirmation, counter-screen for TRPC4 inhibitor project, cell-based, second counter screen, HEK293 TRPC4/5HT1a, Fluo-4 (AID 434978;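 active means primary screen active whose calcium signal fell more than 3 SD beyond the full-serotonin control mean in both duplicate plates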;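 on outcome: serotonin given first at submaximal then at maximal dose after compound preincubation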). The note with it: Fluo-4 calcium flux, at 10 µM, serotonin added to trigger calcium flux; stronger effect = higher value.
Assay [14] concerns TRPC4 (mouse), co-expressed with 5HT1a in HEK293. The assay can be described thus: calcium flux potentiators in TRPC4/5HT1a cells, confirmation, counter-screen for TRPC4 potentiator project, cell-based, second counter screen, HEK293 TRPC4/5HT1a, Fluo-4 (AID 434979;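 active means signal rise over 3 SD above mean of control wells given weak agonist, in both repeats and first screen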). The note with it: Fluo-4 calcium flux, at 10 µM, serotonin added at its EC20 dose; stronger effect = higher value.
A short description of assay [15]: calcium flux activation in mu-opioid HEK293 cells, confirmation, counter-screen for TRPC4 activator project, cell-based, HEK293 mu-opioid receptor line (AID 449723;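 active means hit in primary screen, with calcium signal over 5 SD above buffer well mean in both duplicates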;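 further: counter screen cells carry the mu-opioid receptor alone and lack TRPC4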). As to conditions: Fluo-4 calcium fluorescence, at 10 µM; stronger effect = higher value.
Assay [16] is described as follows: calcium flux enhancement in mu-opioid HEK293 cells, confirmation, counter-screen for TRPC4 allosteric potentiator project, cell-based, HEK293 mu-opioid receptor line (AID 449724;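 active means calcium signal rise more than 3 SD above the low-dose agonist control mean, in both duplicate plates and the primary screen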;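 further: HEK293 cells carrying mu-opioid receptor only with no TRPC4 channel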). The note with it: Fluo-4 calcium flux, at 10 µM, compound added before EC20 DAMGO stimulus; stronger effect = higher value.

Chain of Short transient receptor potential channel 6 (Mus musculus) (Q61143 whole entry, looked up): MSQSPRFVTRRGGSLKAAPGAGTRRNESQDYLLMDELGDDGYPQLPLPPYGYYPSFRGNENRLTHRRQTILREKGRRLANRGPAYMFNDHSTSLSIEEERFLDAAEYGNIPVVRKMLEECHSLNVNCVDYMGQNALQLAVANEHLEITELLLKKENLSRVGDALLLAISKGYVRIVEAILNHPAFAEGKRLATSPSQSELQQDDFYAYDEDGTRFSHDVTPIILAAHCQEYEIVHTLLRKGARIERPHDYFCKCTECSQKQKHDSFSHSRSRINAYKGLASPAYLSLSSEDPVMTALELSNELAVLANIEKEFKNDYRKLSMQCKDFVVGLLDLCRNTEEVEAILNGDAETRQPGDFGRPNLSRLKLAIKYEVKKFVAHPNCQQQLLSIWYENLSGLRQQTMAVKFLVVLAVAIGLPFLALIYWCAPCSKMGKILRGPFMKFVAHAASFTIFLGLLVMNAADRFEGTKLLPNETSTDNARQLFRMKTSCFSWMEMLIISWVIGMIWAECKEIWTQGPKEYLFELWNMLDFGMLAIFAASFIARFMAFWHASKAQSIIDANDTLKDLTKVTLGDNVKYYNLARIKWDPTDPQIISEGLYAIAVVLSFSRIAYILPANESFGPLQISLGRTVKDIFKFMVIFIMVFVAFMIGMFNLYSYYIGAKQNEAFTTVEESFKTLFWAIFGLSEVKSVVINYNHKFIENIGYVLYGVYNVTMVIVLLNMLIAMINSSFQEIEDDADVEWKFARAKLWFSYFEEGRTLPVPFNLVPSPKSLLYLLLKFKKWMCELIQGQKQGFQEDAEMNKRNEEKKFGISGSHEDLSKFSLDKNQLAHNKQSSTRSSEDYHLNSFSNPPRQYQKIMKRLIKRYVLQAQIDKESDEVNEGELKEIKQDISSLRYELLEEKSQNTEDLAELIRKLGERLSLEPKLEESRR
Chain of Short transient receptor potential channel 4 (Mus musculus) (Q9QUQ5 whole entry, looked up): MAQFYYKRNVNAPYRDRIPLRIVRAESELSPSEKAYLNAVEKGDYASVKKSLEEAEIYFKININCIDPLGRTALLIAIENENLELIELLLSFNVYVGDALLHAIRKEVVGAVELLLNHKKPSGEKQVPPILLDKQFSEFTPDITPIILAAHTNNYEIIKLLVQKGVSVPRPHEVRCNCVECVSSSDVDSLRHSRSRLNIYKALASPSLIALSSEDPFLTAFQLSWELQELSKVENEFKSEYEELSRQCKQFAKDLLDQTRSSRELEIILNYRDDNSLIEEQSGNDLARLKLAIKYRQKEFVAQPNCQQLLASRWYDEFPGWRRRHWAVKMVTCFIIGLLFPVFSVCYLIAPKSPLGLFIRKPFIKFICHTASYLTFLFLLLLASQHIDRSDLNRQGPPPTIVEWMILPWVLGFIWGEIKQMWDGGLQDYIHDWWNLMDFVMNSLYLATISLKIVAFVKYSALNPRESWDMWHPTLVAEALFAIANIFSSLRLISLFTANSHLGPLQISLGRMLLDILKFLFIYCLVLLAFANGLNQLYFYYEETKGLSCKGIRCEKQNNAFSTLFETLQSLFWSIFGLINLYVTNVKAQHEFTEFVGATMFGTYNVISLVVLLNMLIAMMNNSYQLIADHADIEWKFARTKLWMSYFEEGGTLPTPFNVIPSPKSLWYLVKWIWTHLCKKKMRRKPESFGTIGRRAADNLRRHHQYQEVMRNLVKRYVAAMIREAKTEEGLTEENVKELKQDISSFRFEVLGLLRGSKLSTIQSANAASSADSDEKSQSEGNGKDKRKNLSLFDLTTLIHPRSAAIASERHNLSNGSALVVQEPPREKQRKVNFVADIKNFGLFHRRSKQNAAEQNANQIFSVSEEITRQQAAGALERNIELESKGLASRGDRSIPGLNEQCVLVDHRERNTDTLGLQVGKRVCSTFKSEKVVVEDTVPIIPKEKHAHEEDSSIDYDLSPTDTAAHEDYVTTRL

`COc1cc(OC)c(C2N(C)c3ccccc3N2C)cc1OC`: the outcome in assay [1], in [2], in assay [3], in assay [4], in assay [6] and in [7] was inactive. Further, the result in [8], in assay [9], in [10], in [11], in assay [12] and in assay [13] was inactive. Further, the outcome in assay [14], in [15] and in assay [16] was inactive. For the same compound, the inhibition in [5] is 77% (active).
For `CCCCn1c(NC(=O)c2ccccc2)nc2ccccc21`, the outcome in assay [1], in assay [2], in assay [3], in assay [5], in assay [6] and in [7] was inactive. For the same compound, the outcome in assay [8], in [9], in assay [10], in [11], in [12] and in [13] was inactive. Further, the result in [14], in assay [15] and in [16] was inactive. In addition, in [4], the potentiation is 20% (active).
With `Cc1ccc(C(C)(C)C)cc1S(=O)(=O)Nc1nc2ccccc2nc1Cl`, the outcome in assay [1], in [2], in assay [3], in assay [4], in [5] and in assay [6] was inactive. Also, the result in [7], in assay [8], in assay [9], in assay [10], in assay [11] and in assay [12] was inactive. Moreover, the result in [14], in [15] and in assay [16] was inactive. The inhibition in assay [13] was 6.84% (active).
As to `CN(C)CCCN(C(=O)c1ccc(S(=O)(=O)N2CCCC2)cc1)c1nc2c(F)cc(F)cc2s1`, the result in [1], in assay [2], in [3], in [4], in assay [6] and in assay [7] was inactive. In addition, the result in [8], in assay [9], in [10], in assay [11], in assay [12] and in [13] was inactive. The result in [14], in assay [15] and in assay [16] was inactive. In addition, the inhibition in [5] was 68% (active).
For the compound `Cc1ccc(CNC(C)c2ccccc2)cc1` (stereo not given), the outcome in [1], in assay [2], in assay [3], in [4], in [6] and in assay [7] was inactive. Further, the outcome in assay [8], in assay [9], in assay [10], in assay [11], in assay [12] and in assay [14] was inactive. Also, the outcome in assay [15] and in [16] was inactive. The inhibition in assay [5] was 92% (active); in assay [13], 30.6% (active).
As to `CCOc1cc(CNCCCN2CCOCC2)cc(Br)c1OCc1ccccc1Cl`, the outcome in [1], in assay [2], in assay [3], in [4], in assay [6] and in assay [7] was inactive. Moreover, the result in assay [8], in [9], in [10], in assay [11], in assay [12] and in assay [13] was inactive. Also, the outcome in assay [14], in assay [15] and in assay [16] was inactive. Moreover, the inhibition in assay [5] is 77% (active).
As to `CCCCn1c2ccccc2c2nnc(SCCN3CCCCC3)nc21`, the result in assay [1], in assay [2], in assay [3], in [4], in [6] and in assay [7] was inactive. For the same compound, the outcome in [8], in assay [10], in [11], in [12], in assay [14] and in assay [15] was inactive. Besides, in assay [16], the outcome was inactive. Moreover, the inhibition in assay [5] is 84% (active); in [9], 44.5% (active); in assay [13] it was 31.3% (active).
Take `Fc1ccc(-n2cc(CNCCc3ccncc3)c(-c3ccccc3Cl)n2)cc1`: the result in assay [1], in assay [2], in assay [3], in assay [4], in assay [5] and in assay [6] was inactive. Further, the result in assay [7], in [8], in [9], in assay [10], in [11] and in assay [12] was inactive. For the same compound, the result in assay [13], in [14], in assay [15] and in assay [16] was inactive.
In the case of `O=C(Nc1ccccc1Oc1cccnc1)C1CCCN(Cc2cccc(Cl)c2)C1` (stereo not given), the result in [1], in assay [2], in [3], in assay [4], in assay [6] and in assay [7] was inactive. Besides, the outcome in assay [8], in assay [9], in assay [10], in [11], in assay [12] and in assay [14] was inactive. The outcome in assay [15] and in assay [16] was inactive. The inhibition in assay [5] was 89% (active); in assay [13] it was 33.5% (active).
`COc1ccc(Nc2nc(N)c3ccccc3n2)c(OC)c1`: the outcome in assay [1], in [2], in assay [3], in assay [4], in [6] and in [7] was inactive. The result in assay [8], in assay [9], in [10], in assay [11], in assay [12] and in assay [14] was inactive. Besides, the outcome in assay [15] and in assay [16] was inactive. For the same compound, the inhibition is 93% (active) in assay [5] and 26.1% (active) in [13].
As for `O=C(NC1CCCCC1)N1CCN(C(c2ccccc2)c2ccccc2)CC1`, the result in assay [1], in [2], in assay [3], in assay [4], in assay [5] and in assay [6] was inactive. Moreover, the outcome in assay [7], in assay [8], in assay [9], in [10], in assay [11] and in assay [12] was inactive. For the same compound, the outcome in assay [13], in [14], in assay [15] and in assay [16] was inactive.
Regarding `Cc1ccccc1C(=O)NC1CC2CCC(C1)N2Cc1ccccc1` (stereo not given), the result in assay [1], in [2], in [3], in assay [4], in [7] and in assay [8] was inactive. Also, the outcome in assay [9], in assay [10], in assay [11], in [12], in assay [14] and in [15] was inactive. Also, in assay [16], the result was inactive. In addition, the results for the inhibition in [5], in assay [6] and in [13] were 68% (active), 47% (active) and 43.3% (active), respectively.
`CN(C)C(CNC(=O)c1cccc(C(F)(F)F)c1)c1ccco1` (stereo not given): the outcome in [1], in assay [2], in [3], in assay [4], in assay [7] and in assay [8] was inactive. Further, the outcome in [9], in assay [10], in [11], in assay [12], in assay [13] and in assay [14] was inactive. Also, the outcome in assay [15] and in assay [16] was inactive. Also, the inhibition in assay [5] is 67% (active); in assay [6], 69% (active).
In the case of `CCCn1c(NC(=O)c2ccc(Cl)c(S(=O)(=O)N3CCCC3)c2)nc2ccccc21`, the result in [1], in assay [2], in [6], in [7], in assay [8] and in assay [9] was inactive. Moreover, the result in [10], in assay [11], in [12], in [13], in [15] and in [16] was inactive. The potentiation in [3] was 10% (active); in assay [4], 24% (active); in [14] it was 6.75% (active). Further, the inhibition in assay [5] is 69% (active).
`COc1ccc(/C=C/C(=O)Oc2cc(O)cc(O)c2)cc1`: the outcome in assay [1], in [2], in [3], in assay [4], in assay [6] and in assay [7] was inactive. The outcome in [8], in assay [9], in assay [10], in assay [11], in assay [12] and in assay [14] was inactive. Further, the outcome in assay [15] and in assay [16] was inactive. Further, the inhibition in [5] is 96% (active); in assay [13], 27.4% (active).
